Assay outcomes: PubChem, National Center for Advancing Translational Sciences (NCATS)
Shown are actives, neighbours in structure and some others; about 12% of the full set was active somewhere.
AmpC inh detg = inhibitors of E. coli AmpC beta-lactamase with detergent. P00811. AmpC hydrolysis of nitrocefin, absorbance 480 nm, 0.01% Triton. Potency, µM (series often up to 114 µM), without a hit: top-dose activity change, negative = inhibition, hits mostly inhibitors. hit rate 0.041% among 370,000. AID 485294;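 further: 0% = no-compound wells and -100% = no-enzyme wells; nearly all actives have a fitted effect of over 25% in size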
Target sequence (P00811 whole entry, looked up): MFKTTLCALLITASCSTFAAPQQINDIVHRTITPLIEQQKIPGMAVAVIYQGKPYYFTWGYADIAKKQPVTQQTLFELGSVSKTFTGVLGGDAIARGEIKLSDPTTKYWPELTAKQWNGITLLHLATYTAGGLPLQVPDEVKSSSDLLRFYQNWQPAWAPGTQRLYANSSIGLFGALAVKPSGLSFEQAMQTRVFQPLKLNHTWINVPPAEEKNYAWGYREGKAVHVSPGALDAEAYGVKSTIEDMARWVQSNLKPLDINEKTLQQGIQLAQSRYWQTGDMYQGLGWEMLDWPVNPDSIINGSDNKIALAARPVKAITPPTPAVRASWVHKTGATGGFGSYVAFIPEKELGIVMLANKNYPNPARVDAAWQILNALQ
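20 mM phosphate pH 7.0 + 0.01% (detergent screen) or 0.0001% Triton X-100; 5.3 nM AmpC reagent; cpd preinc 15 min RT; nitrocefin (800 uM stock) to start; A480 q20 s × 4 min; Activity was normalised to no-enzyme and no-compound control wells.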
Pf growth 96h = P. falciparum growth inhibition at 96 hours | P. falciparum luciferase reporter growth, 96 h | Potency, µM (series often up to 28.7 µM), for the others: at the highest dose activity change, negative = inhibition, most hits filed as inhibitors | hit rate 6.9% among 320,000; further: on the % scale 0 is the no-effect control and ±100 the full control effect
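Two parasite generations (96 h, 37 C, 5% CO2) of compound exposure in infected erythrocytes (0.05% parasitemia, 2% hematocrit). Luciferase-reporter P. falciparum; decreased luminescence indicates inhibited growth, aimed at apicoplast-acting delayed death.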
Sm TGR block = inhibitors of Schistosoma mansoni thioredoxin glutathione reductase; hit rate 3% among 360,000; purified TGR, DTNB reduction, TNB absorbance 405 nm; Potency, µM (top dose mostly 114 µM), inactives show at the top dose activity change, negative = inhibition, hits mostly inhibitors; further: on the % scale 0 is the no-effect control and ±100 the full control effect; nearly all actives have a fitted effect of over 60% in size
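Kinetic colorimetric format: TGR-catalysed, NADPH-driven DTNB reduction monitored via TNB absorbance. Enzyme dispensed at 20 nM; compound exposure 15 min at room temperature before reaction start.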
Pf growth 48h = P. falciparum growth inhibition at 48 hours (one generation). P. falciparum luciferase growth in erythrocytes, 48 h. Potency, µM (series often up to 28.7 µM), without a hit: at the top dose activity change, negative = inhibition, hits mostly inhibitors. hit rate 5.9% among 310,000; further: on the % scale 0 is the no-effect control and ±100 the full control effect
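Firefly luciferase activity from engineered P. falciparum reports growth; inhibitors lower the luminescent signal. Cultures contained 2% hematocrit erythrocytes at 0.1% final parasitemia.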
SARS PLpro yeast = inhibitors of SARS-CoV papain-like protease in yeast. S. cerevisiae expressing SARS-CoV PLpro, growth rescue. AID 485353. Potency, µM (highest dose often 32.9 µM), for the others: top-dose activity, positive = growth rescue, usual class: activators. hit rate 0.19% among 330,000; calls by dose curve; further: 0% is about no effect; nearly all actives have a fitted effect of over 55% in size
AmpC inh no detg = AmpC beta-lactamase inhibition without detergent | P00811 | AmpC nitrocefin hydrolysis, absorbance 480 nm, 0.0001% Triton | Potency, µM (highest dose often 57.1 µM), without a hit: top-dose activity change, negative = inhibition, hits mostly inhibitors | hit rate 0.52% among 330,000 | AID 485341;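 further: plate controls were no compound for no effect and no enzyme for full effect; nearly all actives have a fitted effect of over 20% in size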
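AmpC (5.3 nM in the dispensed reagent) in 20 mM phosphate pH 7.0 with 0.01% (detergent screen) or 0.0001% Triton X-100 was preincubated with compounds for 15 min at room temperature. Nitrocefin was then added from an 800 uM solution, and hydrolysis was followed at 480 nm.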
The depositor's hits bear a star; ? = inconclusive; / = no result shown; [ ] = dose if it differs, or a comment. Unless noted, the call rests on the fitted dose curve; in most records, active means well fitted curve in the direction sought with a large enough effect; inconclusive means small, poorly fitted or top-dose-only effect, or another doubt; inactive means no such curve, though single readings can be large; an effect the other way counts as inactive or inconclusive. Potency means the concentration at half of the fitted maximal effect.

SMILES | AmpC inh detg | Pf growth 96h | Sm TGR block | Pf growth 48h | SARS PLpro yeast | AmpC inh no detg
CCOc1ccccc1NC(=O)CSc1cn[nH]n1 | -11.4% | ? | 2.3% | 5.6% | 2.1% | ?
c1ccc(-c2cc(N3CCOCC3)nc3ccccc23)cc1 | -0.7% | -8.7% | 3.1% | 2.6% | / | /
CC(=O)Oc1ccc(/C=C/c2nc3ccccc3c(=O)o2)cc1 | -5.9% | 11.7µM* | -26.2% | 168.0% | -1.4% | -12.3%
CS(=O)(=O)c1ccc2nc(NC(=O)CCS(=O)(=O)c3ccccc3)sc2c1 | ? | 94.3% | ? | -8.3% | 1.1% | 2.8%
COc1cccc(NC(=O)CN(C)C(=O)CCSc2ccc(C)cc2)c1 | 0.0% | -12.3% | -0.4% | 10.4µM* | 5.2% | -16.6%
Cn1c(N)c(C(=O)CSc2nnc(-c3ccccc3F)n2N)c(=O)n(C)c1=O | -2.5% | 10.4µM* | -2.1% | ? | 1.5% | 2.0%
Cc1ccc(S(=O)(=O)Nc2nc3n(n2)C(c2ccc(Cl)cc2)C=C(c2ccccc2)N3)cc1 (stereo unspecified) | 11.5% | / | 2.3% | / | / | /
Cc1sc2ncnc(N3CCC(C(=O)Nc4nnc(SCc5ccccc5F)s4)CC3)c2c1C | -10.5% | 19.3% | -2.0% | 12.4% | -4.0% | -12.2%
Cc1cc(C)cc(OCC(=O)Nc2ccc(-c3nc4ccccc4s3)cc2)c1 | 2.3% | / | 1.9% | / | / | /
CCOC(=O)C1(Cc2ccccc2C)CCCN(C(=O)c2ccc3nccnc3c2)C1 (stereo unspecified) | 2.7% | -23.4% | -15.9% | 13.1µM* | 7.2% | 105.3%
Cc1nc(C)c(C(=O)N/N=C/c2c[nH]c3ccccc23)s1 | -6.0% | / | -9.8% | -1.3% | 1.4% | -2.1%
Cc1ccc(C(OCC(O)CN2CCCCC2CO)c2ccccc2)cc1 (stereo unspecified) | -0.8% | 1.65µM* | 10.1% | ? | 12.5% | 30.8%
Cc1c(=O)n(OCc2ccccc2F)c2ccccc2[n+]1[O-] | -14.7% | / | -25.2% | 23.7% | -1.2% | -20.2%
O=S(=O)(Nc1nc2n(n1)C(c1ccccc1)C=C(c1ccc(Cl)cc1)N2)c1ccccc1 (stereo unspecified) | 25.0% | / | 44.7µM* | / | / | /
CCCC(=O)NNc1cc(=O)c2c(=O)n(C)c(=O)n(C)c2[nH]1 | 0.9% | / | 7.8% | 21.9% | -3.6% | -2.3%
Cc1[nH]n(-c2ccccc2)c(=O)c1C(=O)Nc1ccccc1 | ? | 4.3% | 4.2% | 44.8% | 0.7% | -7.6%
NC(=O)C1CCN(c2nc(-c3ccc(Cl)cc3)cs2)CC1 | / | -22.9% | / | ? | / | /
COc1cccc2cc(S(=O)(=O)c3ccc(F)c(C)c3)c(=O)oc12 | 11.0% | / | 3.2% | / | / | /
Cc1c(C(=O)O)oc2c1C(O)CC(C)(C)C2 (stereo unspecified) | ? | -6.3% | 7.3% | -11.3% | 6.9% | -14.1%
CCCCN(CC)C(=O)c1nn(C)c2c1CSc1ccccc1-2 | 21.4% | / | 44.7µM* | / | / | /
C#CCOCCOCCOCCNc1nc(N2CCOCC2)nc(N2CCN(C(=O)[C@H]([C@@H](C)CC)n3cc(CCCN=C(N)N)nn3)CC2)n1 | -20.6% | ? | -34.5% | 7.4% | -1.9% | 102.3%
Cc1ccc(C)c(NC(=O)C(OC(=O)c2ccc(NC(=O)CC#N)cc2)c2ccccc2)c1 (stereo unspecified) | 2.5% | ? | -4.1% | 10.4µM* | / | -57.5%
CCOC(=O)c1c(C)nc2sc3c(=O)n(-c4ccc(C(C)=O)cc4)cnc3c2c1-c1ccc(Cl)cc1 | -1.3% | 3.7µM* | -0.1% | / | -5.1% | -0.5%
Cc1ccc(C)c(Cn2nnc3c(=O)[nH]c(C4CCCN(C(=O)C5CCCCC5)C4)nc32)c1 (stereo unspecified) | 2.0% | 2.6% | 4.2% | 6.57µM* | 1.6% | 38.0%
Nc1c(C(=O)O)sc2nc3c(cc12)CCCC3 | 4.9% | 29.5% | 0.0% | 31.3% | 1.2% | -36.0%
SMILES | AmpC inh detg | Pf growth 96h | Sm TGR block | Pf growth 48h | SARS PLpro yeast | AmpC inh no detg
CNc1ccc(Br)cc(C(=O)/C=C/c2ccc(Cl)cc2Cl)c1=O | 7.0% | ? | 3.55µM* | ? | -0.8% | -53.2%
O=[N+]([O-])c1cc(-c2ncccn2)c([N+](=O)[O-])s1 | -10.1% | 0.1% | 0.316µM* | 6.3% | -127.1% | -16.5%
Nc1nc(N)c2cc(Sc3ccc4ccccc4c3)ccc2n1 | 1.3% | ? | 0.7% | 0.0074µM* | -1.0% | -1.0%
O=C(N/N=C/c1cccc(C(F)(F)F)c1)C1CCN(c2ncc(C(F)(F)F)cc2Cl)CC1 | -13.7% | 63.9% | 4.2% | 37.2% | -4.6% | -34.6%
CNC(=O)C1CCC(Cn2c(=O)c3sccc3n(CC(=O)Nc3ccc(C)c(F)c3)c2=O)CC1 (stereo unspecified) | 3.0% | / | -1.2% | / | / | /
COc1cc(C(=O)NCC(c2ccco2)N2CCCC2)ccc1OCc1c(C)noc1C (stereo unspecified) | -5.6% | ? | -15.0% | 11.7µM* | -1.4% | 18.3%
CC(=O)c1ccc(NC2=C(N3CCOCC3)C(=O)c3ccccc3C2=O)cc1 | -6.8% | 0.522µM* | -15.6% | 0.828µM* | -9.2% | -1.2%
O=S(=O)(c1ccccc1)c1nc(-c2ccc(F)cc2)oc1NCC1CCCO1 (stereo unspecified) | -4.6% | ? | 44.7µM* | ? | -5.8% | -8.4%
COc1ccccc1CN(C)C(=O)C(c1ccccc1)c1ccccc1 | -3.7% | ? | -11.0% | ? | -4.8% | -10.7%
COCCn1c(C)cc(C(=O)CSc2nnc(-c3cccnc3)n2-c2ccccc2F)c1C | ? | -26.8% | ? | 10.4µM* | -3.8% | 83.5%
Cn1[nH]c(=O)c(Cl)c(Cl)c1=O | -4.7% | / | -17.8% | 17.0% | 3.1% | -10.0%
COc1ccc(C2Sc3nncn3N2Cc2ccc(C#N)cc2)cc1 (stereo unspecified) | -9.0% | 13.1µM* | 4.8% | -9.1% | 8.4% | -8.9%
CCN(c1ccccc1)S(=O)(=O)c1ccc(OC)c(NC(=O)c2ccccc2OC)c1 | -0.1% | ? | -1.4% | ? | -3.8% | -14.2%
CC(C)OC(=O)c1nn2c(C(F)(F)F)cc(-c3ccco3)nc2c1Cl | -1.9% | 13.1µM* | -12.9% | 8.4% | -10.0% | -16.0%
O=C(CCCC(=O)OCC(=O)c1ccc(Cl)cc1)NC1CCCCC1 | ? | 11.7µM* | 5.0% | 22.9% | -1.2% | 26.7%
O=C(N/N=C/c1ccccc1O)c1cc(=O)[nH]c2ccccc12 | 9.2% | 0.8% | 3.7% | 26.0% | 23.6% | 2.4%
COc1ccc(S(=O)(=O)N(C)CC(=O)Nc2c(F)cccc2F)cc1 | -0.9% | / | 1.3% | -14.2% | 1.4% | 0.141µM*
